# PubChem BioAssay (NCI)
# This is part of a sample that, as a whole, favours compounds with a hit. Of some 79,000 tested, about 15% had one in any assay. Unmarked numbers belong to inactive results. Calls of active or inactive are those of the source. Cut-off read from the data, not from the text of the source: active = growth inhibition above about 70%; inactive = the rest.
# Tests used:
# [1] = NCI Yeast Anticancer Drug Screen. Data for the rad52 strain (AID 147);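 note: 0% = growth of vehicle-treated control cultures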; conditions: S. cerevisiae rad52 mutant growth inhibition, hits give high values
# In short: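 The repair-mutant yeast strain was incubated with compounds, then growth was read and inhibition derived relative to vehicle.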
# [2] = NCI Yeast Anticancer Drug Screen. Data for the wt1 strain (AID 149);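 note: 0% = growth of vehicle-treated wt1 cultures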; conditions: S. cerevisiae wt1 strain (SPY 50644) growth inhibition, hits give high values
# In short: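 Using yeast strain wt1, compound-induced growth inhibition was determined against vehicle-treated cultures.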
# [3] = NCI Yeast Anticancer Drug Screen. Data for the rad50EPP+ strain (AID 151);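 note: 0% = growth of vehicle-treated control cultures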; conditions: S. cerevisiae rad50 mutant strain, hits give high values
# In short: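 Vehicle-normalised growth inhibition; rad50EPP+ yeast strain, altered in DNA damage repair, compound-treated.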
# [4] = NCI Yeast Anticancer Drug Screen. Data for the mgt1 strain (AID 153); conditions: S. cerevisiae mgt1 mutant growth inhibition, hits give high values
# In short: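 Vehicle-normalized growth inhibition is determined in mgt1 yeast, a strain selected for a defined alteration in DNA repair or cell cycle control.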
# [5] = NCI Yeast Anticancer Drug Screen. Data for the rad50 strain (AID 155);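 note: 0% = growth of vehicle-only cultures of the same strain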; conditions: S. cerevisiae rad50 strain growth inhibition, hits give high values
# In short: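 Relative growth inhibition (compound vs vehicle) was measured in yeast with a defined repair-gene alteration.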
# [6] = NCI Yeast Anticancer Drug Screen. Data for the mec2-1 strain (AID 157); conditions: S. cerevisiae mec2-1 strain, hits give high values
# In short: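 Mutant yeast (mec2-1) grown with compound; growth inhibition relative to vehicle control reported.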
# [7] = NCI Yeast Anticancer Drug Screen. Data for the rad14 strain (AID 159);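 note: 0% = growth of vehicle-treated control cultures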; conditions: S. cerevisiae rad14 strain growth inhibition, hits give high values
# In short: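 Screen for anticancer potential: a yeast strain altered in DNA damage repair is grown with compound, and reduced growth is quantified against vehicle controls.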
# [8] = NCI Yeast Anticancer Drug Screen. Data for the sgs1 mgt1 strain (AID 161);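 note: 0% = growth of cultures given vehicle only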; conditions: S. cerevisiae sgs1 mgt1 strain, hits give high values
# In short: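 Percent growth inhibition was derived by comparing compound-exposed mutant yeast with vehicle-exposed cultures. The strain carries alterations in DNA damage repair.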
# [9] = NCI Yeast Anticancer Drug Screen. Data for the CLN2oe strain (AID 163);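 note: 0% = growth of vehicle-only control cultures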; conditions: S. cerevisiae CLN2oe strain, hits give high values
# In short: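 Compounds are applied to yeast harbouring a defined cell-cycle control change; reduced growth compared with vehicle-treated controls gives the value.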
# [10] = NCI Yeast Anticancer Drug Screen. Data for the cln2 rad14 strain (AID 165);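 note: 0% = growth equal to vehicle treated cultures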; conditions: S. cerevisiae cln2 rad14 strain, hits give high values
# In short: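 Readout is yeast growth inhibition versus vehicle-treated controls, using a strain with cln2 and rad14 alterations exposed to compound.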
# [11] = NCI Yeast Anticancer Drug Screen. Data for the bub3 strain (AID 167); conditions: S. cerevisiae bub3 mutant strain, hits give high values
# In short: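 Screening used yeast with an engineered genetic alteration affecting cell cycle control. Compound-exposed cultures were compared with vehicle cultures, and reduced growth was taken as inhibition.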
# [12] = NCI Yeast Anticancer Drug Screen. Data for the wt2 strain (AID 169);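 note: 0% = growth of vehicle-treated yeast cultures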; conditions: S. cerevisiae wt2 strain growth inhibition, hits give high values
# In short: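 Against vehicle-treated controls, the growth of yeast exposed to each compound was compared, and the inhibition was recorded.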
# [13] = NCI Yeast Anticancer Drug Screen. Data for the mlh1 strain (AID 171);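 note: 0% = growth of vehicle-treated control cultures of the same strain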; conditions: S. cerevisiae mlh1 strain growth inhibition, hits give high values
# In short: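 Measured: yeast growth. Reference: vehicle-treated controls. Organism: strain with a defined alteration affecting DNA damage repair or cell cycle control, treated with compound.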
# [14] = NCI Yeast Anticancer Drug Screen. Data for the sgs1 strain (AID 173);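 note: 0% = growth of vehicle-only control cultures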; conditions: S. cerevisiae sgs1 mutant, hits give high values
# In short: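 Each compound was added to cultures of the altered yeast strain. Growth was recorded, and inhibition was derived by comparison with vehicle controls.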
# [15] = NCI Yeast Anticancer Drug Screen. Data for the mlh1 rad18 strain (AID 175); conditions: S. cerevisiae mlh1 rad18 strain growth inhibition, hits give high values
# In short: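 Genetically defined yeast (DNA repair-deficient) exposed to compounds; growth inhibition determined relative to vehicle.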
# [16] = NCI Yeast Anticancer Drug Screen. Data for the rad18 strain (AID 177); conditions: S. cerevisiae rad18 mutant growth inhibition, hits give high values
# In short: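 Vehicle-treated cultures served as the baseline for scoring compound-induced growth inhibition in DNA-repair-mutant yeast.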
# [17] = at 5.0 µM (retest, dose inferred, filed as 0.5)
# [18] = at 50.0 µM (retest, dose inferred, filed as 5.0)
smiles,measurement,setting,value
O=CNc1ccc2c(c1)C(=O)c1ccccc1-2,growth inhibition,[1]; at 1.2 µM,8%
same,growth inhibition,[1]; at 3.7 µM,15%
same,growth inhibition,[1]; at 11.0 µM,40%
same,growth inhibition,[1]; at 33.0 µM,94% (active)
same,growth inhibition,[1]; at 100.0 µM,97% (active)
same,growth inhibition,[2]; at 1.2 µM,-2%
same,growth inhibition,[2]; at 3.7 µM,-1%
same,growth inhibition,[2]; at 11.0 µM,8%
same,growth inhibition,[2]; at 33.0 µM,27%
same,growth inhibition,[2]; at 100.0 µM,85% (active)
same,growth inhibition,[3]; at 1.2 µM,5%
same,growth inhibition,[3]; at 3.7 µM,12%
same,growth inhibition,[3]; at 11.0 µM,26%
same,growth inhibition,[3]; at 33.0 µM,86% (active)
same,growth inhibition,[3]; at 100.0 µM,95% (active)
same,growth inhibition,[4]; at 1.2 µM,4%
same,growth inhibition,[4]; at 3.7 µM,5%
same,growth inhibition,[4]; at 11.0 µM,9%
same,growth inhibition,[4]; at 33.0 µM,47%
same,growth inhibition,[4]; at 100.0 µM,97% (active)
same,growth inhibition,[5]; at 1.2 µM,13%
same,growth inhibition,[5]; at 3.7 µM,22%
same,growth inhibition,[5]; [17],7%
same,growth inhibition,[5]; at 11.0 µM,37%
same,growth inhibition,[5]; at 33.0 µM,93% (active)
same,growth inhibition,[5]; [18],75% (active)
same,growth inhibition,[5]; at 50.0 µM,94.2% (active)
same,growth inhibition,[5]; at 100.0 µM,96% (active)
same,growth inhibition,[6]; at 1.2 µM,3%
same,growth inhibition,[6]; at 3.7 µM,4%
same,growth inhibition,[6]; [17],6%
same,growth inhibition,[6]; at 11.0 µM,3%
same,growth inhibition,[6]; at 33.0 µM,36%
same,growth inhibition,[6]; [18],37%
same,growth inhibition,[6]; at 50.0 µM,37.7%
same,growth inhibition,[6]; at 100.0 µM,95% (active)
same,growth inhibition,[7]; at 1.2 µM,5%
same,growth inhibition,[7]; at 3.7 µM,9%
same,growth inhibition,[7]; at 11.0 µM,14%
same,growth inhibition,[7]; at 33.0 µM,46%
same,growth inhibition,[7]; at 100.0 µM,96% (active)
same,growth inhibition,[8]; [17],5%
same,growth inhibition,[8]; [18],55%
same,growth inhibition,[8]; at 50.0 µM,19.3%
same,growth inhibition,[9]; at 1.2 µM,10%
same,growth inhibition,[9]; at 3.7 µM,10%
same,growth inhibition,[9]; at 11.0 µM,18%
same,growth inhibition,[9]; at 33.0 µM,37%
same,growth inhibition,[9]; at 100.0 µM,75% (active)
same,growth inhibition,[10]; [17],-15%
same,growth inhibition,[10]; [18],-5%
same,growth inhibition,[10]; at 50.0 µM,26.8%
same,growth inhibition,[11]; at 1.2 µM,9%
same,growth inhibition,[11]; at 3.7 µM,0%
same,growth inhibition,[11]; [17],-6%
same,growth inhibition,[11]; at 11.0 µM,16%
same,growth inhibition,[11]; at 33.0 µM,61%
same,growth inhibition,[11]; [18],66%
same,growth inhibition,[11]; at 50.0 µM,62.9%
same,growth inhibition,[11]; at 100.0 µM,87% (active)
same,growth inhibition,[12]; at 1.2 µM,-2%
same,growth inhibition,[12]; at 3.7 µM,0%
same,growth inhibition,[12]; at 11.0 µM,8%
same,growth inhibition,[12]; at 33.0 µM,48%
same,growth inhibition,[12]; at 100.0 µM,96% (active)
same,growth inhibition,[13]; at 1.2 µM,3%
same,growth inhibition,[13]; at 3.7 µM,10%
same,growth inhibition,[13]; at 11.0 µM,16%
same,growth inhibition,[13]; at 33.0 µM,72% (active)
same,growth inhibition,[13]; at 100.0 µM,97% (active)
same,growth inhibition,[14]; at 1.2 µM,-2%
same,growth inhibition,[14]; at 3.7 µM,0%
same,growth inhibition,[14]; at 11.0 µM,6%
same,growth inhibition,[14]; at 33.0 µM,52%
same,growth inhibition,[14]; at 100.0 µM,94% (active)
same,growth inhibition,[15]; [17],4%
same,growth inhibition,[15]; [18],61%
same,growth inhibition,[15]; at 50.0 µM,69.5%
same,growth inhibition,[16]; at 1.2 µM,2%
same,growth inhibition,[16]; at 3.7 µM,3%
same,growth inhibition,[16]; at 11.0 µM,7%
same,growth inhibition,[16]; at 33.0 µM,52%
same,growth inhibition,[16]; at 100.0 µM,94% (active)
